# Source: publication PMC11006913
# How the values were obtained:
# Assay in all cases: PBM; 200 nM protein, PBS
# Settings in all cases: dsDNA, one strand shown
# HOXC9 [1] = biological target: HOXC9 (Homo sapiens, UniProt P31274 178-260, K195R)
# HOXC9 [2] = biological target: HOXC9 (Homo sapiens, UniProt P31274 178-260)
# HOXD13 [3] = biological target: HOXD13 (Homo sapiens, UniProt P35453 263-343, T313R)
# HOXC9 [4] = biological target: HOXC9 (Homo sapiens, UniProt P31274 178-260, R193K)
# HOXD13 [5] = biological target: HOXD13 (Homo sapiens, UniProt P35453 263-343)
# HOXD13 [6] = biological target: HOXD13 (Homo sapiens, UniProt P35453 263-343, T313A)
# HOXC9 [7] = biological target: HOXC9 (Homo sapiens, UniProt P31274 178-260, R222W)
# ALX3 [8] = biological target: ALX3 (Homo sapiens, UniProt O95076 139-225, N203Q)
# ALX3 [9] = biological target: ALX3 (Homo sapiens, UniProt O95076 139-225)
# PROP1 [10] = biological target: PROP1 (Homo sapiens, UniProt O75360 56-141)
# PROP1 [11] = biological target: PROP1 (Homo sapiens, UniProt O75360 56-141, R99H)
# ALX3 [12] = biological target: ALX3 (Homo sapiens, UniProt O95076 139-225, L168Q)
# ALX3 [13] = biological target: ALX3 (Homo sapiens, UniProt O95076 139-225, L168V)
# PROP1 [14] = biological target: PROP1 (Homo sapiens, UniProt O75360 56-141, F88S)
# ALX3 [15] = biological target: ALX3 (Homo sapiens, UniProt O95076 139-225, N203S)
# ALX1 [16] = biological target: ALX1 (Homo sapiens, UniProt Q15699 118-204, L144V)
# ALX1 [17] = biological target: ALX1 (Homo sapiens, UniProt Q15699 118-204, L144R)
# ALX1 [18] = biological target: ALX1 (Homo sapiens, UniProt Q15699 118-204)
# Chain of ALX1 (Homo sapiens, UniProt Q15699 118-204) (Q15699 118-204): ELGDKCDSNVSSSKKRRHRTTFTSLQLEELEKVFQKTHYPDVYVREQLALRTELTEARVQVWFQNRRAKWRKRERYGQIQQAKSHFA
# Chain of HOXC9 (Homo sapiens, UniProt P31274 178-260) (P31274 178-260): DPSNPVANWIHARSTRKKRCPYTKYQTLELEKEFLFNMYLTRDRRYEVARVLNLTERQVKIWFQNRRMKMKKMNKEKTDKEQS
# Chain of HOXC9 (Homo sapiens, UniProt P31274 178-260, R193K) (P31274 178-260 R193K): as the sequence (P31274 178-260) above, with R16K counted along it
# Chain of HOXC9 (Homo sapiens, UniProt P31274 178-260, R222W) (P31274 178-260 R222W): as the sequence (P31274 178-260) above, with R45W counted along it
# Chain of HOXD13 (Homo sapiens, UniProt P35453 263-343) (P35453 263-343): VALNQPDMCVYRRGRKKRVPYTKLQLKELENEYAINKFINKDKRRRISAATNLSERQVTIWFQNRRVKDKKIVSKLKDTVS
# Chain of HOXD13 (Homo sapiens, UniProt P35453 263-343, T313R) (P35453 263-343 T313R): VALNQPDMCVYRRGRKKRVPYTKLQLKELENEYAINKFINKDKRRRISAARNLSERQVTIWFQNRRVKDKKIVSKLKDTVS
# Chain of HOXC9 (Homo sapiens, UniProt P31274 178-260, K195R) (P31274 178-260 K195R): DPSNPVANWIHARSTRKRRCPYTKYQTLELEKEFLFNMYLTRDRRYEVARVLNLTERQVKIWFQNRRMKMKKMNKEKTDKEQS
# Chain of HOXD13 (Homo sapiens, UniProt P35453 263-343, T313A) (P35453 263-343 T313A): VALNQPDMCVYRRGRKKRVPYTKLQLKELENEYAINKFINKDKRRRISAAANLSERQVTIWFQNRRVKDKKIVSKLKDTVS
# Chain of PROP1 (Homo sapiens, UniProt O75360 56-141) (O75360 56-141): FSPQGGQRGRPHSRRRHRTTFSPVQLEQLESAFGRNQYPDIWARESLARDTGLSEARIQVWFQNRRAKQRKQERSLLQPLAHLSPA
# Chain of ALX1 (Homo sapiens, UniProt Q15699 118-204, L144V) (Q15699 118-204 L144V): as the sequence (Q15699 118-204) above, with L27V counted along it
# Chain of PROP1 (Homo sapiens, UniProt O75360 56-141, R99H) (O75360 56-141 R99H): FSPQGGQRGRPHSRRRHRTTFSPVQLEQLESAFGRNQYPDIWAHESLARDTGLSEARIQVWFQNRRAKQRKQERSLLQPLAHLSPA
# Chain of PROP1 (Homo sapiens, UniProt O75360 56-141, F88S) (O75360 56-141 F88S): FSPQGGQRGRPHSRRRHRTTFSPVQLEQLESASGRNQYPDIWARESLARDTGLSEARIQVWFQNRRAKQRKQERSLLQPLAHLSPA
# Chain of ALX3 (Homo sapiens, UniProt O95076 139-225, L168V) (O95076 139-225 L168V): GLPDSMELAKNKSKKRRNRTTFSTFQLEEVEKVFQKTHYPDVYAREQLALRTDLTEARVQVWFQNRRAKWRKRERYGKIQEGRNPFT
# Chain of ALX3 (Homo sapiens, UniProt O95076 139-225, N203Q) (O95076 139-225 N203Q): as the sequence (O95076 139-225 L168V) above, with V30L, N65Q counted along it
# Chain of ALX3 (Homo sapiens, UniProt O95076 139-225, L168Q) (O95076 139-225 L168Q): as the sequence (O95076 139-225 L168V) above, with V30Q counted along it
# Chain of ALX3 (Homo sapiens, UniProt O95076 139-225, N203S) (O95076 139-225 N203S): as the sequence (O95076 139-225 L168V) above, with V30L, N65S counted along it
# Chain of ALX1 (Homo sapiens, UniProt Q15699 118-204, L144R) (Q15699 118-204 L144R): as the sequence (Q15699 118-204) above, with L27R counted along it
# Chain of ALX3 (Homo sapiens, UniProt O95076 139-225) (O95076 139-225): as the sequence (O95076 139-225 L168V) above, with V30L counted along it
sequence,measurement,setting,value
AGGGGCTC,binding signal,HOXC9 [1],"9.39 upbm affinity estimate (log intensity, higher = more binding, comparable within an allelic series)"
same,binding signal,HOXC9 [2],"9.62 upbm affinity estimate (log intensity, higher = more binding, comparable within an allelic series)"
same,binding signal,HOXD13 [3],"9.61 upbm affinity estimate (log intensity, higher = more binding, comparable within an allelic series)"
same,binding signal,HOXC9 [4],"9.46 upbm affinity estimate (log intensity, higher = more binding, comparable within an allelic series)"
same,binding signal,HOXD13 [5],"9.68 upbm affinity estimate (log intensity, higher = more binding, comparable within an allelic series)"
same,binding signal,HOXD13 [6],"9.7 upbm affinity estimate (log intensity, higher = more binding, comparable within an allelic series)"
same,binding signal,HOXC9 [7],"9.6 upbm affinity estimate (log intensity, higher = more binding, comparable within an allelic series)"
CCCCCCTC,binding signal,HOXC9 [1],"9.44 upbm affinity estimate (log intensity, higher = more binding, comparable within an allelic series)"
same,binding signal,HOXC9 [2],"9.34 upbm affinity estimate (log intensity, higher = more binding, comparable within an allelic series)"
same,binding signal,ALX3 [8],"7.49 upbm affinity estimate (log intensity, higher = more binding, comparable within an allelic series)"
same,binding signal,HOXD13 [3],"8.92 upbm affinity estimate (log intensity, higher = more binding, comparable within an allelic series)"
same,binding signal,HOXC9 [4],"9.54 upbm affinity estimate (log intensity, higher = more binding, comparable within an allelic series)"
same,binding signal,HOXD13 [5],"9.09 upbm affinity estimate (log intensity, higher = more binding, comparable within an allelic series)"
same,binding signal,ALX3 [9],"7.67 upbm affinity estimate (log intensity, higher = more binding, comparable within an allelic series)"
same,binding signal,PROP1 [10],"6.57 upbm affinity estimate (log intensity, higher = more binding, comparable within an allelic series)"
same,binding signal,PROP1 [11],"6.41 upbm affinity estimate (log intensity, higher = more binding, comparable within an allelic series)"
same,binding signal,ALX3 [12],"7.57 upbm affinity estimate (log intensity, higher = more binding, comparable within an allelic series)"
same,binding signal,HOXD13 [6],"9.19 upbm affinity estimate (log intensity, higher = more binding, comparable within an allelic series)"
same,binding signal,HOXC9 [7],"9.27 upbm affinity estimate (log intensity, higher = more binding, comparable within an allelic series)"
same,binding signal,ALX3 [13],"7.44 upbm affinity estimate (log intensity, higher = more binding, comparable within an allelic series)"
same,binding signal,PROP1 [14],"5.9 upbm affinity estimate (log intensity, higher = more binding, comparable within an allelic series)"
same,binding signal,ALX3 [15],"7.51 upbm affinity estimate (log intensity, higher = more binding, comparable within an allelic series)"
TAAGAATA,binding signal,HOXC9 [1],"10.9 upbm affinity estimate (log intensity, higher = more binding, comparable within an allelic series)"
same,binding signal,HOXC9 [2],"10.8 upbm affinity estimate (log intensity, higher = more binding, comparable within an allelic series)"
same,binding signal,HOXC9 [4],"10.9 upbm affinity estimate (log intensity, higher = more binding, comparable within an allelic series)"
ACGATAAA,binding signal,HOXC9 [1],"11.7 upbm affinity estimate (log intensity, higher = more binding, comparable within an allelic series)"
same,binding signal,HOXC9 [2],"11.8 upbm affinity estimate (log intensity, higher = more binding, comparable within an allelic series)"
same,binding signal,HOXD13 [3],"10.1 upbm affinity estimate (log intensity, higher = more binding, comparable within an allelic series)"
same,binding signal,HOXC9 [4],"11.8 upbm affinity estimate (log intensity, higher = more binding, comparable within an allelic series)"
same,binding signal,HOXD13 [5],"10.8 upbm affinity estimate (log intensity, higher = more binding, comparable within an allelic series)"
CCCAGGTC,binding signal,HOXC9 [1],"9.66 upbm affinity estimate (log intensity, higher = more binding, comparable within an allelic series)"
same,binding signal,HOXC9 [2],"9.74 upbm affinity estimate (log intensity, higher = more binding, comparable within an allelic series)"
same,binding signal,ALX1 [16],"6.5 upbm affinity estimate (log intensity, higher = more binding, comparable within an allelic series)"
same,binding signal,HOXC9 [4],"9.58 upbm affinity estimate (log intensity, higher = more binding, comparable within an allelic series)"
same,binding signal,ALX1 [17],"6.45 upbm affinity estimate (log intensity, higher = more binding, comparable within an allelic series)"
same,binding signal,HOXC9 [7],"9.65 upbm affinity estimate (log intensity, higher = more binding, comparable within an allelic series)"
same,binding signal,ALX1 [18],"6.46 upbm affinity estimate (log intensity, higher = more binding, comparable within an allelic series)"
